Among the data in PubChem BioAssay are composite z-score and z-score values, retold here.

Assay [1] relates to Plasmodium falciparum Sir2 (PF13_0152, Sir2A). As to the kind of experiment: Plasmodium falciparum Sir2A binding compounds – biochemical, small-molecule microarray, 635 nm fluorescence, primary screen (AID 1098).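 Further: score merges spot fluorescence intensity with its signal-to-noise ratio.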 To be noted: fluorescence 635 nm, higher = more signal.
Assay [2] can be described thus: probe aDKK1 binding to arrayed compounds – biochemical, biotinylated probe, 635/667 nm fluorescence, primary screen (AID 1099).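 Further: score merges 667nm spot fluorescence with signal to noise across triplicate slides.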 Conditions: small-molecule microarray, higher = more signal.
Assay [3] can be described thus: probe aCHRDL2 binding to arrayed compounds – biochemical, biotinylated probe, 635/667 nm fluorescence, primary screen (AID 1100). Conditions: small-molecule microarray, higher = more signal.
A short description of assay [4]: change in splice reporter luminescence, either direction, cell-based, HEK293, spliceosome inhibition project, primary screen (AID 1101).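 Further: HEK293 cells carrying a splicing-competent luciferase reporter gene; test concentration not given here.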 To be noted: HEK293 splicing luciferase reporter, 24 h, higher = more signal, called active from +8 up or from −8 down. (In general: A reporter such as luciferase makes a cellular process visible.)
The target in assay [5] is Fibroblast growth factor 10 (Homo sapiens) (UniProt O15520). As to the kind of experiment: compounds binding fibroblast growth factor 10 – biochemical, small-molecule microarray, 635 nm fluorescence, primary screen (AID 1102). Conditions: FGF10 binding, fluorescence 635 nm, higher = more signal.
The test system of assay [6] is glycogen synthase kinase-3 (GSK3A per assay name; protocol says GSK3B). Nature of the assay: compounds binding glycogen synthase kinase-3 – biochemical, small-molecule microarray, 635 nm fluorescence, GSK3A, primary screen (AID 1103). Further: the record names both GSK3A and GSK3B. Conditions: fluorescence 635 nm, higher = more signal.
Assay [7] deals with Epidermal growth factor receptor (Homo sapiens) (UniProt P00533). Nature of the assay: compounds binding epidermal growth factor receptor – biochemical, small-molecule microarray, 635 nm fluorescence, primary screen (AID 1104).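 Further: score merges 667 nm emission intensity with spot signal to noise over triplicate slides.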 Conditions: EGFR binding, higher = more signal.
Assay [8] addresses Follistatin-related protein 3 (Homo sapiens) (UniProt O95633). Nature of the assay: compounds binding follistatin-related protein 3 – biochemical, small-molecule microarray, 635 nm fluorescence, primary screen (AID 1105).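 Further: score merges emission near 667 nm and signal to noise per printed spot across three slides.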 Conditions: FSTL3 binding, higher = more signal.
Assay [9] concerns the target Dickkopf-related protein 1 (Homo sapiens) (UniProt O94907). As to the kind of experiment: small molecules binding DKK1 protein – biochemical, small-molecule microarray, 635 nm fluorescence scan, primary screen (AID 1106).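 Further: score merges emission near 667 nm with signal to noise over three replicate slides.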 To be noted: higher = more signal.
For assay [10], the system named is Inhibin beta A chain (activin A). Nature of the assay: small molecules binding activin A – biochemical, small-molecule microarray, 635 nm fluorescence scan, primary screen (AID 1107).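 Further: mouse activin A protein probed at 4.33 µg/mL on printed slides; score merges bound-protein fluorescence near 667 nm with spot signal-to-noise.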 Conditions: INHBA, higher = more signal.
Assay [11] concerns Human papillomavirus type 1a protein E7 (residues 44-93). As to the kind of experiment: small molecules binding HPV E7 44-93 – biochemical, small-molecule microarray, residues 44-93, 635 nm fluorescence, primary screen (AID 1108).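 Further: E7 fragment applied at 1 µg/mL in TBST for 1 h at 4 C; score combines spot fluorescence with its signal to noise ratio.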 To be noted: fluorescence 635 nm, higher = more signal.
The nature of assay [12]: hepatitis C replication reporter changes, two-sided – Huh7 cells, luciferase reporter, HCV replication inhibitor project, primary screen (AID 1109).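 Further: huh7 hepatoma cells harbouring a luciferase neomycin HCV replicon reporter; luciferase luminescence as measure of HCV replicon replication; test concentration not given here.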 Conditions: Huh7 HCV replicon luciferase reporter, 48 h; higher = more signal.
For assay [13], the target named is Left-right determination factor 2 (Homo sapiens) (UniProt O00292). As to the kind of experiment: small molecules binding LEFTY2 protein – biochemical, small-molecule microarray, 635 nm fluorescence scan, primary screen (AID 1110). To be noted: higher = more signal.
In assay [14] the target is Calmodulin-1 (Homo sapiens) (UniProt P0DP23). Nature of the assay: small molecules binding calmodulin-1 with EGTA – biochemical, small-molecule microarray, Cy5-labelled CALM1, profiling panel (AID 1111).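 Further: labelled calmodulin applied in Tris saline Tween buffer holding calcium plus EGTA and DTT.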 To be noted: Cy5-CALM1 binding fluorescence, higher = more signal.
The target is the same in assay [15]. Nature of the assay: small molecules binding Ca-loaded calmodulin-1 – biochemical, small-molecule microarray, Cy5-labelled CALM1, plus calcium, artefact control for SMM control-protein annotation, profiling panel (AID 1112).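 Further: score merges spot fluorescence with signal to noise from triplicate slides.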 To be noted: Cy5-CALM1 binding fluorescence, higher = more signal.
Assay [16] is described as follows: probe aWnt5a binding to arrayed compounds – biochemical, biotinylated probe, 635/667 nm fluorescence, primary screen (AID 1113).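 Further: score merges 667 nm fluorescence intensity with signal-to-noise per printed feature.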 To be noted: small-molecule microarray, higher = more signal.
The nature of assay [17]: probe aShh binding to arrayed compounds – biochemical, biotinylated probe, 635/667 nm fluorescence, primary screen (AID 1114).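 Further: probe is biotin-labelled aShh protein from a stem cell growth factor screen; measures binding of labelled protein to compounds printed on the slide; score merges feature fluorescence at 667 nm with signal-to-noise.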 Conditions: small-molecule microarray, higher = more signal.
The nature of assay [18]: probe aNog binding to arrayed compounds – biochemical, biotinylated probe, 635/667 nm fluorescence, primary screen (AID 1115).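 Further: probe is biotinylated aNog protein used at 0.15 µg/mL for 1 h at 4 C; z-score combines 667 nm fluorescence of each spot with its signal to noise.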 Conditions: small-molecule microarray, higher = more signal.
The target of assay [19] is Torsin-1A-interacting protein 1 (Homo sapiens) (UniProt Q5JTV8). As to the kind of experiment: compound microarray binding of lysate hLAP1 – cell lysate, small-molecule microarray, COS7 lysate, 635/667 nm fluorescence, primary screen (AID 1116). To be noted: 635 nm fluorescence, higher = more signal.
Assay [20] concerns the target Alpha-bungarotoxin (Bungarus multicinctus) (UniProt P60615). As to the kind of experiment: compounds binding labelled alpha-BTX control protein – biochemical, small-molecule microarray, Alexa647 label, 635/667 nm fluorescence, artefact control for SMM control protein annotation, profiling panel (AID 1117). Conditions: alpha-BTX-A647 binding fluorescence, higher = more signal.

The source made the active and inactive calls.

Chain of Dickkopf-related protein 1 (Homo sapiens) (O94907 whole entry, looked up): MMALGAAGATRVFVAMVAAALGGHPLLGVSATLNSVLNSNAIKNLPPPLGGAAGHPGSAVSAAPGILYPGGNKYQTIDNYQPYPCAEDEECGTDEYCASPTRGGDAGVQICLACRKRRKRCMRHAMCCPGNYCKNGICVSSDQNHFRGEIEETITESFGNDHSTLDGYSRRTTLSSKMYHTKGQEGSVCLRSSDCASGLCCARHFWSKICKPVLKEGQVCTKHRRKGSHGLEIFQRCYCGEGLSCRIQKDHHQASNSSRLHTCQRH
Chain of Left-right determination factor 2 (Homo sapiens) (O00292 whole entry, looked up): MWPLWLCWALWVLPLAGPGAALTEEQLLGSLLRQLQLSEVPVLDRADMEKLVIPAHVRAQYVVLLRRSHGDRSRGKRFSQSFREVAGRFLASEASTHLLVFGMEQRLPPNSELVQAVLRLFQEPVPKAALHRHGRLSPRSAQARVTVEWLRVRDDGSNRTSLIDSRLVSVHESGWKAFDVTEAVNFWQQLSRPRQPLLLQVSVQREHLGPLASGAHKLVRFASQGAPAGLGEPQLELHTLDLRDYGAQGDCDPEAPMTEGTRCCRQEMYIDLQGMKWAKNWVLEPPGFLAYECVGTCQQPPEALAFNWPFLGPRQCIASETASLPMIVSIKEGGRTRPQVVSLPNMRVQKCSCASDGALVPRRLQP
Chain of Alpha-bungarotoxin (Bungarus multicinctus) (P60615 whole entry, looked up): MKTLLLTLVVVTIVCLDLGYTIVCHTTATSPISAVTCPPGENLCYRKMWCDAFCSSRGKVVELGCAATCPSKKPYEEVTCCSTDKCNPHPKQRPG
Chain of Torsin-1A-interacting protein 1 (Homo sapiens) (Q5JTV8 whole entry, looked up): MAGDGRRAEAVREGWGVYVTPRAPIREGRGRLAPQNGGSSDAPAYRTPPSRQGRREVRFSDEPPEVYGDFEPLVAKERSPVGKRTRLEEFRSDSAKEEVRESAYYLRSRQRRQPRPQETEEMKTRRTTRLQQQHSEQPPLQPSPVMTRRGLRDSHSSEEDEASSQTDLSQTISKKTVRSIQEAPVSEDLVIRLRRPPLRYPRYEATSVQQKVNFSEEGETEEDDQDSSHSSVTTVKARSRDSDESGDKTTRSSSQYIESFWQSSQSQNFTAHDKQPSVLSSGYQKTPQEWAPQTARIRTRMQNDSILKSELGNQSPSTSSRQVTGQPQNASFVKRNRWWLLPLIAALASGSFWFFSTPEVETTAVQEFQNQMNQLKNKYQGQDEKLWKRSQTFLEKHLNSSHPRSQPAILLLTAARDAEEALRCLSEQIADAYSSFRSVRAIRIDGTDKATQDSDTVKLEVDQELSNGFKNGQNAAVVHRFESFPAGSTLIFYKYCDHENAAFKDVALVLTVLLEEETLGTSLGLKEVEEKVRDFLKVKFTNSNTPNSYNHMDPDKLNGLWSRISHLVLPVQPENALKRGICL
Chain of Epidermal growth factor receptor (Homo sapiens) (P00533 whole entry, looked up): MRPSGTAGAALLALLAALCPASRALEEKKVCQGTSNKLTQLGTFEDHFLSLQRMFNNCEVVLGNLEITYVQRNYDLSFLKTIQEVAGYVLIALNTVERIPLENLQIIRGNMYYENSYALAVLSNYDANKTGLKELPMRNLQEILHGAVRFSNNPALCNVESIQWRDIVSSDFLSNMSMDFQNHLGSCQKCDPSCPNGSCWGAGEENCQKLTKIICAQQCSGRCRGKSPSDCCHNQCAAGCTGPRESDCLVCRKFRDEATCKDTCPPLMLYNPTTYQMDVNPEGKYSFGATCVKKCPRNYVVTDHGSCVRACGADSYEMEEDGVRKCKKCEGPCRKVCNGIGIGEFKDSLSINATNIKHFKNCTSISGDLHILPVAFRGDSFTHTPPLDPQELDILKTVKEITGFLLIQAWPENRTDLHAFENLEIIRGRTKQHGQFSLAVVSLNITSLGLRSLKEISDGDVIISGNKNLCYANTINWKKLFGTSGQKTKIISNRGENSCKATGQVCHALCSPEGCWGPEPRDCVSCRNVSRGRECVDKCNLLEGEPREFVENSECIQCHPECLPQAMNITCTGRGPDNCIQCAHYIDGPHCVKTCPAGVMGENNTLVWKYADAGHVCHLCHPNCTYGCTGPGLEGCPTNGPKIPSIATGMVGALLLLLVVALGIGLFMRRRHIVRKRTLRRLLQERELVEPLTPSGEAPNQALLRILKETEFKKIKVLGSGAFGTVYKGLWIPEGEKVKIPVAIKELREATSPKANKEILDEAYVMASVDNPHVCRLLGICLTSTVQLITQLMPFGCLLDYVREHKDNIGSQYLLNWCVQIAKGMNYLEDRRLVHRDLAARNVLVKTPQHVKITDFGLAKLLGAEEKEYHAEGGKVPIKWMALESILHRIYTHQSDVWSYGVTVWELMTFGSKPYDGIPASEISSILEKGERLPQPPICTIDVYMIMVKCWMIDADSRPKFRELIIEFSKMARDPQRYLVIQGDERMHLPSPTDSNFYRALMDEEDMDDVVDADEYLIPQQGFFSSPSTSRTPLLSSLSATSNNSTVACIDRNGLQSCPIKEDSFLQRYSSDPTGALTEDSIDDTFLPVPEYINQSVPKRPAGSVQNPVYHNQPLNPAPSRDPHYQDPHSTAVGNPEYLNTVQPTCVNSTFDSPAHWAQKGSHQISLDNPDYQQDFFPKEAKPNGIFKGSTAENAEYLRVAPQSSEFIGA
Chain of Follistatin-related protein 3 (Homo sapiens) (O95633 whole entry, looked up): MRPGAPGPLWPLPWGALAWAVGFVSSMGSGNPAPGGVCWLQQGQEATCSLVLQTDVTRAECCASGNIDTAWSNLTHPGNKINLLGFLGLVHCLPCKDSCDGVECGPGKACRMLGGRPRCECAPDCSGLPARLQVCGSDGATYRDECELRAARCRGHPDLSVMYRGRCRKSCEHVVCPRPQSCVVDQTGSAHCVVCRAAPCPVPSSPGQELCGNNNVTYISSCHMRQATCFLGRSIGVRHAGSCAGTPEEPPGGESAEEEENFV
Chain of Fibroblast growth factor 10 (Homo sapiens) (O15520 whole entry, looked up): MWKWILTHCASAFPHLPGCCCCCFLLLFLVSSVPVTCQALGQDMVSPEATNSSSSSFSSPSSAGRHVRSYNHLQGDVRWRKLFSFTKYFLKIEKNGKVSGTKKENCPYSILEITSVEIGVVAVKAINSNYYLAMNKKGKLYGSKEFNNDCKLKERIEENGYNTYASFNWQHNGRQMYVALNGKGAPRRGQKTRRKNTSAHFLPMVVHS

With `COC(=O)C(CC#Cc1ccc2c(c1)[C@]1(C(=O)N2)[C@H](C(=O)N2CCCCCCC2)[C@H]2C(=O)O[C@H](c3ccccc3)[C@H](c3ccccc3)N2[C@@H]1c1ccc(OCCO)cc1)C(=O)OC`, the composite z-score in assay [1] is 2.26; in assay [2] it was 2.85; in [3], 1.58; in [5], 1.63; in assay [6], 1.5; in assay [7], 1.94. In addition, the composite z-score in assay [8] was determined as 1.71; in assay [9], 2.55; in assay [10] it was 1.73; in assay [11] it was 1.55; in assay [13], 1.76; in [14], 3.07. Besides, the composite z-score in assay [15] was determined as 1.68; in [16], 1.63; in assay [17], 3.53; in assay [18] it was 3.7; in [19], 6.05; in [20], 4.36. Also, the results for the z-score in [4] and in [12] were 0.741 (inactive) and -1.57, respectively.
`O=C1O[C@@H](c2ccccc2)[C@@H](c2ccccc2)N2[C@@H](c3ccc(OCCO)cc3)[C@]3(C(=O)Nc4ccc(C#CC5=CCCCC5)cc43)[C@@H](C(=O)Nc3nc4ccccc4s3)[C@H]12`: the composite z-score in [1] is 1.63; in assay [2] it was -0.127; in assay [3] it was -1.13; in [5] it was 1.01; in assay [6], 0.489; in [7], 0.554. Moreover, the composite z-score in [8] is 0.0685; in [9], -0.188; in assay [10], -0.289; in assay [11], 0.597; in assay [13], -0.005; in assay [14] it was 0.516. For the same molecule, the composite z-score in [15] was -0.188; in [16] it was 0.0243; in assay [17] it was -0.708; in [18] it was 0.704; in [19], 0.0065; in assay [20], 0.4. Also, the z-score is -0.61 (inactive) in [4] and -1.88 in assay [12].
Take `COCCOC(=O)N1C(=O)[C@@]2(c3cc(C#CCC(C(=O)OC)C(=O)OC)ccc31)[C@H](C(=O)N1CCc3cc(OC)c(OC)cc3C1)[C@H]1C(=O)O[C@H](c3ccccc3)[C@H](c3ccccc3)N1[C@@H]2c1ccccc1OCCO`: the composite z-score in assay [1] is 0.496; in assay [2] it was -0.381; in assay [3], -0.162; in assay [5], 1.18; in assay [6] it was 1.31; in assay [7] it was 1.01. Further, the composite z-score in assay [8] stood at 1.38; in assay [9], 1.19; in assay [10], 1.02; in assay [11], 1.36; in [13], 1.07; in assay [14], 0.965. Besides, the composite z-score was -0.226 in assay [15]; -0.0125 in assay [16]; 1.57 in [17]; -0.512 in assay [18]; 1.03 in [19]; 0.774 in assay [20]. Also, the z-score in assay [4] is -0.606 (inactive); in assay [12], -1.61.
`COC(=O)C[C@H]1O[C@]2(C(=O)N(C)c3ccccc32)[C@@H](C)[C@@H]1[Si](C)(C)c1ccccc1`: the composite z-score was -0.0153 in assay [1]; -0.0571 in [2]; -0.261 in assay [3]; 0.988 in assay [5]; 0.96 in assay [6]; 0.753 in assay [7]. The composite z-score in [8] is 0.837; in assay [9], 1.11; in assay [10], -0.399; in assay [11], 0.623; in [13] it was 0.469; in [14] it was -0.0495. Further, the composite z-score in assay [15] was -0.401; in assay [16], -0.124; in assay [17], 0.318; in [18] it was -0.0446; in assay [19], 0.0282; in [20] it was 0.586. The z-score in assay [4] was -1.25 (inactive); in [12], -2.1.
Regarding `COC(=O)[C@]1(Cc2ccccc2N=[N+]=[N-])N=C(c2ccc(OCCCO)cc2)O[C@@H]1c1ccccc1CN=[N+]=[N-]`, the composite z-score in assay [1] is 0.843; in assay [2] it was 2.44; in assay [3], 1.13; in assay [5], 0.975; in assay [6], 0.712; in assay [7], 0.0466. Besides, the composite z-score in [8] was 0.315; in assay [9], 0.236; in assay [10] it was 1.1; in assay [11], 1.37; in assay [13] it was 0.112; in assay [14], 0.149. Further, the composite z-score in assay [15] is -0.529; in assay [16], -0.148; in [17], -0.0324; in assay [18], 1.14; in assay [19] it was 1.3; in assay [20], 0.874. In addition, the z-score in assay [4] is 2.71 (inactive); in assay [12], -3.42.
